For 22 compounds, Euclidean distance results are on record in the supplement of paper PMC10127200.

Counter-ions that a name gives are not always drawn.

Common to all, as to test: Euclidean distance of Cell Painting phenotypic profile (signed KS, 77 features) to DMSO centroid (dimensionless distance); 5 or 10 uM (library dependent); higher = stronger phenotypic change vs DMSO (phenoactivity)
Details in all cases: 48 h

In one assay the test system is 786-O. The essentials:
(§1)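 Stained cells were imaged confocally at 20X with 9 fields per well, after 48 h of exposure to library compounds at 10 or 5 uM (set by library; 0.1% DMSO final). The cells were five cancer lines and a healthy fibroblast line. From the images, Harmony extracted 77 features, each expressed as a signed Kolmogorov-Smirnov statistic relative to same-plate vehicle wells. Phenoactivity is measured as Euclidean distance to the median vehicle profile, using plate-position-corrected, correlation-weighted profiles averaged across replicates at the top dose.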

Another assay relates to A549. The essentials:
as §1

In another assay the test system is DU145. The essentials: as §1
In the next assay the test system is FB. The procedure, abridged: as §1
The next assay relates to HEPG2. The procedure, abridged: as §1
The next assay concerns OVCAR4. The essentials: as §1

Take `CCN(C(=O)c1c(O)c2c(Cl)cccc2n(C)c1=O)c1ccccc1` [Laquinimod]: the Euclidean distance was found to be 0.923 in the assay on 786-O; 0.95 in the assay on A549; 0.863 in the assay on DU145; 0.902 with FB; 0.638 in the assay with HEPG2; 1.25 in the assay with OVCAR4.

Take `CNCC(=O)O` [Sarcosine]: the Euclidean distance in the assay with 786-O stood at 1.77; in the assay with A549 it was 0.92; in the assay with DU145 it was 1.05; with FB it was 1.13; in the assay on HEPG2, 0.831; in the assay on OVCAR4 it was 1.75.

For the compound `Nc1nc(N)c2nc(-c3cccc(O)c3)cnc2n1`, the Euclidean distance in the assay with 786-O is 0.828; in the assay with A549, 1.47; in the assay on DU145, 1.28; in the assay on FB, 2.43; in the assay on HEPG2, 0.858; in the assay with OVCAR4 it was 1.9.

With `COc1cc(OC)c(C(=O)CCCN2CCCC2)c(OC)c1` [Buflomedil HCl], the Euclidean distance in the assay with 786-O stood at 1.46; with A549, 1.05; in the assay on DU145, 0.962; in the assay on FB it was 1.04; with HEPG2, 0.715; in the assay with OVCAR4 it was 1.18.

As to `CCCCCNC(=N)N/N=C/c1c[nH]c2ccc(OC)cc12` [Tegaserod Maleate], the Euclidean distance was determined as 5.85 in the assay with 786-O; 4.48 with A549; 5.39 in the assay on DU145; 6.34 with FB; 4.98 in the assay with HEPG2; 5.08 with OVCAR4.

For `N#Cc1c(Oc2ccc(F)c(NC(=O)Cc3cccc(C(F)(F)F)c3)c2)ccc2nc(NC(=O)C3CC3)sc12`, the Euclidean distance in the assay on 786-O was found to be 2.61; with A549, 2.09; in the assay with DU145 it was 0.85; with FB, 1.19; in the assay with HEPG2, 1.22; with OVCAR4 it was 2.04.

Take `CCCN[C@H]1CCc2nc(N)sc2C1` [Pramipexole 2HCl Monohydrate]: the Euclidean distance in the assay with 786-O turned out to be 0.779; in the assay with A549, 1.01; in the assay on DU145, 1.58; in the assay with FB, 1.08; in the assay with HEPG2 it was 0.888; with OVCAR4, 1.26.

Turning to `Clc1cccc(Cl)c1NC1=NCCN1` [Clonidine HCl], the Euclidean distance with 786-O came to 1.05; with A549, 1.46; in the assay on DU145 it was 1.32; with FB, 1.16; with HEPG2, 0.83; in the assay on OVCAR4, 1.24.

Take `CN(C)c1nc(N(C)C)nc(N(C)C)n1` [Altretamine]: the Euclidean distance in the assay with 786-O was 1.11; in the assay with A549 it was 0.902; with DU145, 0.807; in the assay on FB, 1.32; with HEPG2, 0.597; in the assay with OVCAR4, 0.929.

Take `CC(C)(C)NC(=O)N[C@H](C(=O)N1C[C@H]2[C@@H]([C@H]1C(=O)NC(CC1CCC1)C(=O)C(N)=O)C2(C)C)C(C)(C)C` (some centres not stated) [Boceprevir]: the Euclidean distance was 1.48 with 786-O; 0.973 with A549; 1.59 with DU145; 1.13 in the assay on FB; 0.545 with HEPG2; 1.45 in the assay on OVCAR4.

In the case of `CCCCc1nc(C)c(CC(=S)N(C)C)c(=O)n1Cc1ccc(-c2ccccc2-c2nnn[nH]2)cc1` [Fimasartan], the Euclidean distance was 0.829 with 786-O; 0.807 with A549; 0.902 in the assay with DU145; 0.862 in the assay on FB; 0.679 in the assay on HEPG2; 0.989 with OVCAR4.

Take `Nc1nc(F)nc2c1ncn2[C@@H]1O[C@H](CO)[C@@H](O)[C@@H]1O` [Fludarabine]: the Euclidean distance is 1.67 with 786-O; 1.6 in the assay with A549; 1.17 in the assay on DU145; 1.81 with FB; 1.21 in the assay on HEPG2; 1.63 in the assay on OVCAR4.

As for `c1ccc(CN(CC2=NCCN2)c2ccccc2)cc1` [Antazoline HCl], the Euclidean distance in the assay with 786-O turned out to be 1.19; with A549, 0.647; with DU145, 0.893; with FB, 1.02; in the assay on HEPG2 it was 0.685; in the assay on OVCAR4 it was 1.02.

`Cc1nc(Nc2ncc(C(=O)Nc3c(C)cccc3Cl)s2)cc(N2CCN(CCO)CC2)n1` [Dasatinib]: the Euclidean distance was 3.15 with 786-O; 3.53 with A549; 4.42 with DU145; 3.41 with FB; 2.2 in the assay on HEPG2; 3.92 in the assay on OVCAR4.

With `CCCCc1ncc(/C=C(\Cc2cccs2)C(=O)O)n1Cc1ccc(C(=O)O)cc1` [Eprosartan Mesylate], the Euclidean distance in the assay with 786-O amounted to 0.683; in the assay on A549, 0.706; in the assay with DU145, 1.64; in the assay on FB, 0.647; with HEPG2 it was 1.3; in the assay with OVCAR4, 1.44.

In the case of `C[S+](CC[C@H](N)C(=O)[O-])C[C@H]1O[C@@H](n2cnc3c(N)ncnc32)[C@H](O)[C@@H]1O` (some centres not stated) [Ademetionine], the Euclidean distance with 786-O was 0.708; in the assay with A549, 1.02; in the assay on DU145, 0.772; in the assay with FB, 0.885; with HEPG2 it was 0.304; in the assay with OVCAR4, 0.658.

For the compound `COc1cc(F)c(F)c(Nc2ccc(I)cc2F)c1NS(=O)(=O)C1(C[C@H](O)CO)CC1` [Refametinib (RDEA119. Bay 86-9766)], the Euclidean distance worked out at 2.91 in the assay with 786-O; 2.51 in the assay with A549; 2.83 in the assay on DU145; 3.57 in the assay with FB; 1.79 in the assay on HEPG2; 2.27 with OVCAR4.

On to `CN1C(=O)OC(C)(C)C1=O` [Trimethadione], for which the Euclidean distance in the assay on 786-O turned out to be 0.978; in the assay on A549, 1.26; in the assay on DU145 it was 0.732; in the assay on FB it was 0.717; with HEPG2 it was 0.658; in the assay on OVCAR4, 0.721.

`COc1cc(C)c(/C=C/C(C)=C/C=C/C(C)=C/C(=O)O)c(C)c1C` [Acitretin]: the Euclidean distance with 786-O was determined as 1.13; in the assay on A549, 0.972; in the assay with DU145, 0.881; in the assay with FB, 2.31; in the assay on HEPG2 it was 1.39; with OVCAR4, 1.13.

Consider `CC1(C)C2CCC1(C)C(O)C2` (configuration not stated) [Borneol], for which the Euclidean distance in the assay on 786-O came out at 1.17; in the assay with A549 it was 0.812; in the assay with DU145, 1.16; in the assay on FB it was 0.792; in the assay with HEPG2, 0.614; in the assay on OVCAR4 it was 1.08.

Regarding `COc1ccc(-c2nc(N3CCOCC3)c3sc(CN(C)c4ncc(C(=O)NO)cn4)cc3n2)cn1`, the Euclidean distance is 3.46 in the assay on 786-O; 4.27 with A549; 4.25 in the assay on DU145; 3.52 in the assay on FB; 4.2 in the assay on HEPG2; 3.25 in the assay on OVCAR4.

With `C[C@H]1COc2c(N3CCN(C)CC3)c(F)cc3c(=O)c(C(=O)O)cn1c23` [Levofloxacin], the Euclidean distance amounted to 1.07 in the assay on 786-O; 1.12 in the assay on A549; 0.658 in the assay with DU145; 0.922 in the assay on FB; 0.532 with HEPG2; 1.03 in the assay on OVCAR4.
